# Source: PubChem BioAssay
# Many of the other results were omitted from the sample, so hits are more common in it than they were.
# IL1B secr inh: inhibitors of inflammasome signaling (IL-1 beta secretion); AID 743279; activity change, % at 57.5 µM; THP-1 LPS/ATP IL-1B secretion, AlphaLISA, 16 h; hits give low values; hit rate 4.7% among 360,000; in the data active means activity change below about -50%; inconclusive means mostly about -30% to -49%
#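 Secreted IL-1B measured by AlphaLISA bead assay after 16 h compound exposure of THP-1 cells; compounds (final up to 57.5 uM) added 1 h before LPS (250 ng/mL) and ATP (1.25 mM) stimulation; lower signal means less secretion.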
# ALOX12 inh: inhibitors of human 12S-lipoxygenase ALOX12 | P18054 | purified 12hLO, xylenol orange hydroperoxide absorbance | hit rate 1.1% among 580,000 | Potency, µM (top dose mostly 108 µM), for inactives: at the highest dose activity change, negative = inhibition, most hits filed as inhibitors; further: potency means the concentration at half of the fitted maximal effect
# Target sequence (P18054 whole entry, looked up): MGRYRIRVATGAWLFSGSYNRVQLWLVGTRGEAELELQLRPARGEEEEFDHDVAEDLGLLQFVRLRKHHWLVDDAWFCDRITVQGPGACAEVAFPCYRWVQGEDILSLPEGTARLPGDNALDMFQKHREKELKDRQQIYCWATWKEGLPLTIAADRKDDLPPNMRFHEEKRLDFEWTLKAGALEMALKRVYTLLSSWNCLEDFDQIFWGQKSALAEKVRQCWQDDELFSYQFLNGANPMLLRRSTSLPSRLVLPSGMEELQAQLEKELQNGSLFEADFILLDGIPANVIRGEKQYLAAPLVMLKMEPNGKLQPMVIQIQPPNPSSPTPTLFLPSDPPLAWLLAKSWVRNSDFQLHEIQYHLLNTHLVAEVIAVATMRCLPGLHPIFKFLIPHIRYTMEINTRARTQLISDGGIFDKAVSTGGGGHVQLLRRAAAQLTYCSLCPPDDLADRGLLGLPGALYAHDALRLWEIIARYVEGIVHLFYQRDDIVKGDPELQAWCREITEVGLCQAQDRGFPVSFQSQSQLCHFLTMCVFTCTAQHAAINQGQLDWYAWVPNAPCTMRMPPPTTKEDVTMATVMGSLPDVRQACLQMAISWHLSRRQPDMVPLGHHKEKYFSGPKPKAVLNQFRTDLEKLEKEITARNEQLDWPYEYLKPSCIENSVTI
#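 Purified human 12hLO (150 nM final) in 25 mM Hepes, 0.01% Triton X-100, pH 7.0 was preincubated 15 min at room temperature with compound. Then 40 uM arachidonic acid was added, 30 min. Hydroperoxide was read by Fe-XO absorbance ratio 573/405 nm.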
# HT1080 IDH1KD tx: kills HT-1080 cells with IDH1 knockdown. hit rate 2% among 360,000. Potency, µM (doses to about 46.1 µM), for inactives: at the highest dose activity, negative = toxicity, hits mostly cytotoxic. HT-1080 IDH1 knockdown viability, ATP luminescence, 48 h;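 further: potency means the concentration at half of the fitted maximal effect; 0% = DMSO wells and -100% = cell-free medium wells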
#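 % activity derives from luminescence (CellTiter-Glo), normalised to DMSO and no-cell wells. HT-1080-IDH1KD cells, 750/well, had 48 h compound exposure at 37 °C.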
# HT1080NT lethal: kills 2HG-producing HT-1080-NT fibrosarcoma cells; HT-1080-NT fibrosarcoma viability, CellTiter-Glo ATP luminescence, 48 h; Potency, µM (doses to about 46.1 µM), for inactives: at the highest dose activity, negative = less viability, hits mostly cytotoxic; hit rate 1.6% among 360,000; AID 686970;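 further: NT is the 2HG producing partner of a matched IDH1 knockdown line; potency means the concentration at half of the fitted maximal effect; 0% = DMSO-treated cells and -100% = media-only wells without cells; nearly all actives have a fitted effect of over 55% in size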
#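 A 48-hour cytotoxicity screen used HT-1080-NT cells plated 2 hours before compound delivery. ATP-based CellTiter-Glo luminescence measured viability, normalized to DMSO and no-cell controls.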
# DT40 TDP1 no CPT: qHTS for Inhibitors of human tyrosyl-DNA phosphodiesterase 1 (TDP1): qHTS in cells in absence of CPT | AID 686978, 2013 | DT40 Tdp1-/- hTDP1 cells, no CPT, ATP luminescence, 48 h | hit rate 15% among 420,000 | Potency, µM (top dose mostly 46.2 µM), for inactives: at the highest dose activity change, negative = growth inhibition, most hits filed as inhibitors; further: potency means the concentration at half of the fitted maximal effect; nearly all actives have a fitted effect of over 55% in size
#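 Stably hTDP1-transfected Tdp1-null chicken DT40 cells were treated with library compounds minus camptothecin and grown for at least 48 hr at 37 °C, after which cellular ATP was quantified by luminescence.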
# DT40 TDP1 CPT: growth inhibition of DT40 Tdp1-/-;hTDP1 cells with camptothecin (screen for TDP1 inhibitors). hit rate 12% among 420,000. Potency, µM (series often up to 46.2 µM), for the others: top-dose activity change, negative = growth inhibition, usual class: inhibitors. chicken DT40 Tdp1-/-;hTDP1 cells + 20 nM CPT, ATP luminescence, 48 h. AID 686979; further: potency means the concentration at half of the fitted maximal effect; nearly all actives have a fitted effect of over 55% in size
#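 Cell growth measured by CellTiter-Glo luminescence after a minimum 48 h, 37 C compound exposure with 20 nM CPT in Tdp1-knockout DT40 cells stably expressing hTDP1, seeded 400/well; qHTS titration format.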
# Active calls of the source: *; ? = inconclusive; . = not tested or not shown; [ ] = dose if it differs, or a comment. Unless noted, the call rests on the fitted dose curve; in most records, active means well fitted curve in the direction sought with a large enough effect; inconclusive means small, poorly fitted or top-dose-only effect, or another doubt; inactive means no such curve, though single readings can be large; an effect the other way counts as inactive or inconclusive. Unless noted, on the % scale 0 is the no-effect control and ±100 the full control effect.
SMILES,IL1B secr inh,ALOX12 inh,HT1080 IDH1KD tx,HT1080NT lethal,DT40 TDP1 no CPT,DT40 TDP1 CPT
COc1ccc(NC(=O)c2cc(S(=O)(=O)NCC3COc4ccccc4O3)ccc2F)cc1 (configuration not stated),?,0%,-3%,-2%,?,?
CC(C)(C)c1cc(C(=O)OCCN2CCCCC2)cc(C(C)(C)C)c1,.,7.1µM*,.,.,.,.
CCC1CN(C(=O)N2CCC(C(=O)N(C)Cc3ccccc3)CC2)c2ccccc2O1 (configuration not stated),.,-15%,.,.,15µM*,?
CO[C@H]1/C=C\O[C@@]2(C)Oc3c(C)c(O)c4c(O)c(c5c(nc6cc(C)ccn65)c4c3C2=O)NC(=O)C(C)=CC=C[C@H](C)[C@H](O)[C@@H](C)[C@@H](O)[C@@H](C)[C@H](OC(C)=O)[C@H]1C,.,-33%[57.4 µM],.,.,.,.
CCN(CC)CCN1Cc2c(sc(C)c2C)N(C(=O)c2ccccc2)C1,.,-13%,.,.,.,.
NC(=O)c1ccc2c(c1)-c1ccccc1C2=O,.,-5%,.,.,.,.
c1ccc(-c2nc(NCCCn3ccnc3)c3ccccc3n2)cc1,-73*,4%,-11%,-6%,-18%,1%
COc1ccc(OC)c(C2CCCN2Cc2nc(-c3ccccc3C)no2)c1 (configuration not stated),.,91%,.,.,.,.
Cc1oc(-c2nc(C#N)c(NCC3CCCO3)o2)cc1S(=O)(=O)N(C)C (configuration not stated),.,13%,.,.,.,.
COc1ccc2ccc(OCc3nc(C(=O)N4CCCC(C)(CO)C4)co3)cc2c1 (configuration not stated),.,-3%,.,.,.,.
C/C(=N\NC(=O)c1nnn(-c2nonc2N)c1CN1CCCCC1)c1ccccc1O,95,1%,?,?,13µM*,10µM*
COc1cc(CN2CCOc3ccc(C(O)c4cccnc4)cc3C2)cc(OC)c1 (configuration not stated),.,21%,.,.,-17%,19%[9.04 µM]
Cc1noc(C)c1S(=O)(=O)N1CCC(C(=O)N2CCN(c3cccc(C(F)(F)F)c3)CC2)CC1,.,-13%,.,.,3.3µM*,5.2µM*
O=c1c2sc3ccccc3c2n(Cc2ccc(Cl)cc2)c(=O)n1Cc1ccco1,.,0%,.,.,8.2µM*,?
Cc1ccc(OCC(=O)Nc2ccccc2N2CCCC2)c(C)c1,?,3%,-4%,1%,29µM*,?
COc1ccc(OC)c(S(=O)(=O)N(C)CC(=O)N2CCN(c3cccc(Cl)c3)CC2)c1,2,0%,-1%,-13%,18µM*,?
OC(CNc1nccc(-c2cccnc2)n1)COc1ccc(Cl)cc1 (configuration not stated),.,-4%,.,.,.,.
Cc1ccccc1CSc1nc2cccnc2n1Cc1ccc(C(=O)NCCc2cccs2)cc1,.,-17%,.,.,16µM*,13µM*
CC(=O)Nc1nc(-c2ccccc2)nc(-c2ccccc2OC(C)=O)n1,-50*,3%[57.4 µM],?,?,18µM*,?
CCC(=O)N1CCN(c2ccccc2NC(=O)Cc2ccc(Cl)cc2)CC1,0,5%,-28%,-18%,23µM*,-15%
COCCNC(=O)NC12CC3(C)CC(C)(CC(C)(C3)C1)C2,27,10%,-11%,5%,?,?
CCn1c2ccccc2c2cc(/C=C(/C#N)C(N)=S)ccc21,8,?,-16%,-17%,16µM*,?
O/N=C(/c1ccccc1)c1ccc(O)cc1O,.,11%,.,.,.,.
Oc1[nH]c2ccccc2c1N=Nc1ccc(C(F)(F)F)cn1,29,0%,-15%,-4%,-7%,2%
NC(=O)[C@@H]1CCCN1CC[C@H]1CN(C(=O)C2CCCCC2)CC[C@H]1CC(=O)O,.,18%[176 µM],.,.,.,.
SMILES,IL1B secr inh,ALOX12 inh,HT1080 IDH1KD tx,HT1080NT lethal,DT40 TDP1 no CPT,DT40 TDP1 CPT
COc1cccc(-c2[nH]nc3c2C(c2ccc(OC)c(OC)c2OC)C(C#N)=C(N)O3)c1 (configuration not stated),.,-15%,.,.,.,.
CCOc1ccc(CNC(=O)c2ccc3c(c2)sc2nc(-c4ccccc4)cn23)cc1,.,-22%,.,.,-13%,-17%
O=C1C2C(C(=O)N1c1ccncc1)C1C=CC2C12CC2 (configuration not stated),25,0%,7%,13%,-19%,?
O=C(CCc1nc2ccccc2s1)N1CCC(Cc2noc(-c3ccc(F)cc3)n2)C1 (configuration not stated),.,57%,.,.,.,.
Clc1ccccc1Nc1nc(-c2ccncc2)nc2ccccc12,-2,?,-8%,-4%,16µM*,29µM*
CCOC(=O)c1[nH]c2ccc(OCC)cc2c1NC(=O)CN1CCC2(CC1)OCCO2,-14,338%,-7%,-1%,?,?
CCOC(=O)c1cc(CC)sc1NC(=O)CN1CCN(C(=O)c2ccco2)CC1,-2,-5%,-26%,-13%,-22%,?
Cc1cc(C)c2c(c1)cc(C)c1nnc(SCC(=O)Nc3ccc(S(=O)(=O)N4CCCCC4)cc3)n12,1,-18%,-16%,-8%,21µM*,?
CCC(C)(C)n1nnnc1CN1CCN(c2nc3cc(OC)ccc3cc2C#N)CC1,-56*,?,-16%,-13%,23µM*,?
COC(=O)[C@]12CCCCC=C1N(Cc1cccc3ccccc13)C(=O)[C@H](CC(=O)NCc1cccs1)C2,-60*,-55%,?,?,?,?
CCc1cc(C(=O)NCCc2ccccc2OC)sc1C,.,23%,.,.,.,.
O=[N+]([O-])c1ccc2nc(Cl)nc(-c3ccccc3)c2c1,-5,.,-3%,-2%,7.3µM*,12µM*
Oc1ccc(C[C@H]2CNC(=S)N2CC2CCCN2C[C@H](Cc2ccccc2)N2C[C@H](Cc3ccc(O)cc3)N(CC3CCCCCC3)C2=S)cc1 (some centres not stated),?,11µM*,?,-23%,?,?
Cc1cccc(NC(=O)c2ccc(Cl)c(S(=O)(=O)N3CCc4ccccc43)c2)n1,-13,4%,?,-20%,?,23µM*
COc1ccc(S(=O)(=O)N2CCN(CC(=O)Nc3cccc(F)c3)CC2)cc1,0,0%,6%,-3%,-3%,-7%
